This is an account of results in PubChem BioAssay AID504727 (Broad Institute, 2011).

The experiment in a line: acridine orange-DNA binding displacement – biochemical, fluorescence polarization, cherry-picked samples, set 2, artefact control for KSHV LANA DNA-binding inhibitor project, dose response (AID 504727). (In general: Fluorescence polarisation rises when a labelled molecule tumbles more slowly, as on binding a larger partner.)

Several values for one entry are separate records, joined by “and”; a condition that tells them apart may be missing. Equal values may be shown once. Activity calls are given as the source filed them.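 The calls were made as follows: active = fitted half-maximal concentration AC50 at or below ten times the highest valid tested dose, with signal falling as DNA is displaced (actives reach about 34 µM in these data); inconclusive = flat fit at moderate signal loss, or poor fit quality; inactive = the rest, including signal rising instead of falling.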

The AC50 is the midpoint of the concentration-response curve, whichever way the signal moves. Turning to `CCn1c(=O)c(C(=O)NCCN2CCCCC2)c(O)c2ccccc21`, the AC50 result is “inactive”.

Turning to `CC(Oc1ccccc1)c1nnc(N)s1` (stereo unspecified), the AC50 is 17.5 µM (active).

`COc1ccc(NS(=O)(=O)c2ccc3c(c2)[C@H]2C=CC[C@H]2[C@@H](c2ccc(C(=O)O)cc2)N3)cc1`: the AC50 entry is “inactive”.

As to `COc1ccc(OC)c(NC(=O)c2nnn(Cc3ccc(Br)cc3F)c2N)c1`, the AC50 entry was “inactive”.

For the compound `COc1ccccc1C(=O)NCC(=O)OCC(=O)N(CC(C)C)c1c(N)n(Cc2ccccc2)c(=O)[nH]c1=O`, the AC50 entry is “inactive”.

As for `COc1cc(O)c(C(C)=O)c(CC(=O)O)c1`, the AC50 entry was “inactive”.

Take `O=C(CCN1C(=O)/C(=C/c2ccco2)SC1=S)Nc1ccc(C(=O)O)c(O)c1`: the AC50 entry was “inactive”.

Regarding `Cc1cccc(N(Cc2ccccc2)C(=O)C2CCN(C(=O)c3ccccc3C)CC2)c1`, the AC50 entry is “inactive”.

Consider `O=C1c2ccccc2-c2onc3ccc(NCc4ccco4)c1c23`, for which the AC50 is 3.82 µM (active).

`CC(=O)NC(C(=O)c1ccccc1)C(=O)c1ccccc1`: the AC50 result was “inactive”.

For `O=C(NC1CCCCC1)c1cc([N+](=O)[O-])ccc1N1CCOCC1`, the AC50 result was “inactive”.

On to `COc1cccc(C2CC(=O)Nc3cc4c(cc32)CCC4)c1` (stereo unspecified), for which the AC50 entry was “inactive”.

Take `COC(=O)C1=C(N)OC2=C(C(=O)CCC2)C1c1cccs1` (stereo unspecified): the AC50 result was “inactive”.

Consider `CN(C)c1ccc(/C=N/N(CCO)C2=NS(=O)(=O)c3ccccc32)cc1`, for which the half-maximal activity concentration (AC50) is 4.28 µM (active).

Regarding `NNC(=O)C1C(O)CCC2CN3CCc4c([nH]c5ccccc45)C3CC21` (stereo unspecified), the AC50 result is “inactive”.

Turning to `Oc1[nH]c2ccccc2c1N=Nc1ccccc1F`, the AC50 entry is “inactive”.

Regarding `NNC(=O)CC1=NNC(=O)C1`, the AC50 result was “inactive”.

As to `Cc1ccc(C(=O)CCC(=O)Nc2ncccc2C)cc1`, the AC50 entry was “inactive”.

Turning to `CCN(CC)C(=S)SC1CCCCN(C(=O)c2ccccc2)C1=O` (stereo unspecified), the AC50 entry is “inactive”.

As to `O=C(COc1ccccc1Cc1ccccc1)NCCCN1CCOCC1`, the AC50 is 33.9 µM (active).

On to `Cc1ccsc1/C=N/NC(=O)Cc1ccc(Cl)cc1`, for which the AC50 entry is “inactive”.

`O=C1C=CC2=C3c4cc(O)c(O)cc4CC3(O)COC2=C1O` (stereo unspecified): the AC50 result was “inactive”.

Take `Nc1ccc2nc3c(=O)[nH]c(=S)[nH]c3nc2c1`: the AC50 is 3.69 µM (active).

Turning to `O=S(=O)(O)c1cc(O)c2cc(Nc3ccccc3)ccc2c1`, the AC50 entry was “inactive”.

Turning to `COC(=O)c1c(C)oc2ccc(N(C(C)=O)S(=O)(=O)c3ccccc3)cc12`, the AC50 entry was “inactive”.

Regarding `CC(=O)N/C(=N\OCc1ccc(Br)cc1)c1nonc1NC(C)=O`, the AC50 result is “inactive”.

On to `COc1cccc2c1C(=O)c1c(O)c3c(c(O)c1C2=O)C[C@@](O)(C(=O)CO)C[C@@H]3O[C@H]1C[C@H](N)[C@H](O)[C@H](C)O1`, for which the AC50 was 2.4 µM (active).

Consider `O=C1C=C(c2ccoc2)N2CCC[C@H]2C1`, for which the AC50 entry was “inactive”.

Regarding `O=C(Nc1ccccc1F)c1coc(=O)c(Br)c1`, the AC50 result is “inactive”.

For `O=C(O)c1cccc(-n2cccc2/C=C2/NC(=O)N(c3ccc(Cl)cc3)C2=O)c1`, the AC50 result is “inactive”.

Regarding `CSCCC(NC(=O)c1ccccc1Cl)C(=O)N1CCCC(C)C1` (stereo unspecified), the AC50 entry was “inactive”.

Consider `COc1cc(SC)ccc1C(=O)Nc1nc(C)cs1`, for which the AC50 result was “inactive”.

Consider `CCC(C)[C@H](NC(=O)[C@@H]1Cc2ccccc2CN1)C(=O)Nc1ccc2c(c1)OCO2` (stereo partly specified), for which the AC50 entry is “inactive”.

For `COc1ccc(Cn2nnc3c(=O)[nH]c(C4CCCN(C(=O)c5ccccc5)C4)nc32)cc1` (stereo unspecified), the AC50 result is “inactive”.

On to `CCOc1ccccc1N1CCN(C(=O)c2ccc3nc(N)sc3c2)CC1`, for which the AC50 entry was “inactive”.

On to `N#CC1=C(N)Oc2ccc3ccc(O)cc3c2C1c1ccsc1` (stereo unspecified), for which the AC50 result was “inactive”.

In the case of `Oc1ccccc1C=Nc1ccccc1-c1nc2ccccc2[nH]1`, the AC50 entry is “inactive”.

Consider `CN1CCN(CCCNC(=O)c2cc3c(-c4ccc(Cl)cc4)nn(C)c3s2)CC1`, for which the AC50 entry is “inactive”.

Turning to `Clc1ccc(C2=CC(c3ccco3)n3ncnc3N2)cc1` (stereo unspecified), the AC50 result was “inactive”.

For `O=C1c2cccc3c(O)ccc(c23)C(=O)N1c1ccc(Cl)cc1`, the AC50 was 2.95 µM (active).

Take `C/C(=N/NC(=O)c1cc(O)c(O)c(O)c1)c1ccc([N+](=O)[O-])cc1`: the AC50 entry was “inactive”.

Turning to `CCN(CC(=O)Nc1c(F)cccc1F)C(=O)CCCc1cccs1`, the AC50 entry is “inactive”.

Consider `CCN(Cc1ccccc1)C(=O)c1cccc(S(=O)(=O)N2CCN(Cc3ccccc3)CC2)c1`, for which the AC50 entry was “inactive”.

Consider `Cc1cc(NC(=O)CSc2nnc(COc3cccc(C)c3C)n2C)no1`, for which the AC50 result is “inactive”.

Regarding `CC(C)CN(C(=O)CSc1nncn1C)C1CCS(=O)(=O)C1` (stereo unspecified), the AC50 result is “inactive”.

For the compound `CCOC(=O)c1ccccc1Nc1cc(C)nc2nc(C)nn12`, the AC50 result is “inactive”.

Consider `COC(=O)c1ccccc1NC(=O)CCS(=O)(=O)c1ccc(Br)cc1`, for which the AC50 entry was “inactive”.

Take `CC(C)(CS(=O)(=O)[O-])NC(=O)CC[N+](C)(C)CCO`: the AC50 entry was “inactive”.

For `COCCN(CCOC)Cc1c(O)ccc2c1O/C(=C\c1ccco1)C2=O`, the AC50 was 27.5 µM (active).

As for `COc1cc(NC(=O)c2ccc(CNc3c(N4CCCC4)c(=O)c3=O)cc2)cc(OC)c1OC`, the AC50 result was “inactive”.

On to `Cc1ccc(-c2nnc(-c3ccc(NC(=O)c4ccco4)cc3)o2)cc1`, for which the AC50 entry is “inactive”.

Turning to `CC[C@@]1(O)C(=O)OCc2c1cc1n(c2=O)Cc2cc3c(CN(C)C)c(O)ccc3nc2-1`, the AC50 is 3.8 µM (active).

Turning to `CCN(C(=O)c1cccc(S(=O)(=O)N2CCc3ccccc32)c1)C1CCS(=O)(=O)C1` (stereo unspecified), the AC50 entry was “inactive”.

For `Cc1sc2nnn(CC(=O)N3CCN(C(=O)c4ccco4)CC3)c(=O)c2c1C`, the AC50 entry is “inactive”.

In the case of `O=C(O)c1cc(N2C(=O)C=CC2=O)cc(N2C(=O)C=CC2=O)c1`, the AC50 entry was “inactive”.

Consider `COc1cc(-c2ccc(Nc3ccccc3C(=O)O)c(OC)c2)ccc1Nc1ccccc1C(=O)O`, for which the AC50 result is “inactive”.

As for `O=C1c2c(O)ccc(O)c2C(=O)c2c(NCCNCCO)ccc(NCCNCCO)c21`, the AC50 was 1.34 µM (active) and 2.32 µM (active).

Turning to `CCOC(=O)C1=C(O)/C(=C/c2cc(C)n(-c3ccccc3)c2C)N=C1C`, the AC50 result is “inactive”.

Regarding `CS(=O)(=O)Nc1nc2n(n1)C(c1ccccc1)C=C(c1ccc(Br)cc1)N2` (stereo unspecified), the AC50 was 18 µM (active).

For `Nc1nnc(CC(=O)N/N=C/c2cc([N+](=O)[O-])cc(Br)c2O)s1`, the AC50 entry is “inactive”.

Turning to `Cc1ccc(C)c(N2CCN(C(=O)c3cc4ccccn4n3)CC2)c1`, the AC50 entry was “inactive”.

`COc1ccc2nc3ccccc3[n+]([O-])c2c1`: the AC50 was 26 µM (active).

For the compound `COc1cc(CN2CC(=O)N(c3cc(Cl)ccc3C)C2=S)cc(OC)c1OC`, the AC50 entry was “inactive”.

With `CCOc1ccc(C(C)NC(=O)c2ccccc2OCc2c(C)noc2C)cc1OCC` (stereo unspecified), the AC50 entry was “inactive”.

As to `C=CCn1c(C)cc(-c2csc(NC(=O)CCc3nc4ccccc4c(=O)[nH]3)n2)c1C`, the AC50 result was “inactive”.

`CCn1nc(-c2ccccc2)c2nc3ccccc3nc21`: the AC50 was 24.2 µM (active).

As for `NC(=O)c1ccc(NC(=O)C2COc3ccccc3O2)cc1` (stereo unspecified), the AC50 result is “inactive”.

In the case of `COc1ccc(C2C(C(=O)c3cccs3)=C(O)C(=O)N2c2nncs2)cc1` (stereo unspecified), the AC50 was 3.42 µM (active).

For the compound `CCN(CCCNC(=O)Cn1cc2c(n1)CCCC2)c1cccc(C)c1`, the AC50 entry was “inactive”.

Consider `O=c1ccc2cc3c4c(c2o1)CCCN4CCC3`, for which the AC50 is 15.1 µM (active).

Regarding `Cc1ccc(N=Nc2c(O)[nH]c3ccc(F)cc23)cc1`, the AC50 entry was “inactive”.

As to `CC(C)Cc1nc(SCC(=O)Nc2nnc(CC(C)C)s2)n[nH]1`, the AC50 entry was “inactive”.

Turning to `CC(C)c1ccc(CNc2ccc([N+](=O)[O-])cn2)cc1`, the AC50 entry was “inactive”.

As for `CCCc1nc(NCc2ccccn2)c2nnn(Cc3ccccc3F)c2n1`, the AC50 result was “inactive”.

Regarding `Nc1cccc(N2C(=O)c3cccc4c(N)ccc(c34)C2=O)c1`, the concentration at half-maximal activity (AC50) is 5.76 µM (active).

`C=CC[C@@H](CC(=O)N(CCO)Cc1ccccc1)C(=O)NC[C@H](OC(=O)[C@@H](CC=C)CC(=O)OC(C)(C)C)c1ccccc1`: the AC50 entry was “inactive”.
